From publication PMC12136788 come the findings set out here.

The full ranking holds about 24,000 sequences; the median of “enrichment r” is about 0.99, and the highest 2% start at about 3.7. Not all results are given here.

Sequences and labels used below:
B1: chr14:63761926:63761927:+_ENSMUSG00000021939_ENSMUST00000006235|mus_mus|FALSE|FALSE (ssRNA)
RNA: GGGAGUUCUACAGUCCGACGAUCCUGCCAAUGUCAAGCAGAGGGAGAAUUGGUUUAUUGGCACAGACAUUCCUUGUUAAACUACAGGGUUAAGUGGUAACUACAACAAAAAGCAAGUUUUUUUUUCCAGACUAGUUUCAUUGUCAACAGAGGAUUGAGCAUCA
B2: chr1:23381596:23381597:+_ENSG00000004487_ENST00000356634|hu_hu|motif|central (ssRNA)
RNA: GGGAGUUCUACAGUCCGACGAUCAGUUGGUAGGGGUUUUAUCCUCUUAUAGAUGCCGAAGUUGAUAAGACCAUGACGCUCGGAAUAACUGUGAACUCGGUGGACAAGCACAGUAUCACUGUUAUAAGGUGCUUCUAAUUGUUGCAACAGAGGAUUGAGCAUCA
B3: chr1:220276048:220276049:+_ENSG00000067704_ENST00000302637|hu_hu|hu_hu_hu_mus_True|18_88 (ssRNA)
RNA: GGGAGUUCUACAGUCCGACGAUCGCAAAUUGCCUGGUUGGCGGGAAUCGUCCAAGGCUGGGUGGUCCAAACUAAAACGCUAACAGGGGAUGAGGCAUCUGUAAGAGACUCCAACUUUGGAGAAGGCCUCAGGAGGGGGAAUCUCAACAGAGGAUUGAGCAUCA
B4: chr11:111909998:111909999:+_ENSG00000150768_ENST00000533297|hu_hu|FALSE|FALSE (ssRNA)
RNA: GGGAGUUCUACAGUCCGACGAUCACCCUUCCCUUUGGUCCAGCAGGAGUAGCUGGGCAGGGUGCUGAAGGUGUAGGAGCUAAAGGCUGGGGAGUUGGAGGAACAGCGGCCACCGGGGGUGGGGUAGGUGGUGGCACUUGUGGUCAACAGAGGAUUGAGCAUCA
B5: 91020203_91021877_1494_CDS_ENSMUSG00000030091_ENSMUST00000032179|mouse|control|control (ssRNA)
RNA: GGGAGUUCUACAGUCCGACGAUCCAUGACCCCCUUGACGGUGACUGUGGCAACCAUGGAGCUUGACGAAGACCAGCUGAAGUUCCCACUGCCCCCAUGGGCCUUUAUGGUAUACUGAUAGGCGCCUGUCUUUGGUUGCCAUGGCAACAGAGGAUUGAGCAUCA
B6: chr7:7679991:7679992:-_ENSG00000106399_ENST00000396682|hu_hu|hu_hu_hu_mus_False|88_98 (ssRNA)
RNA: GGGAGUUCUACAGUCCGACGAUCUGGGAUGAAUCUUUUCCAGCCUCCCUACGAAGCACACGGGCCGGUCGAUAUACUGUGGUAACAUGCUGGCGUUGACGCGCGCUUUGGGGAGCUGCAUUAUGUCCUCCAUGAUUCUGCCGCCAACAGAGGAUUGAGCAUCA
B7: chr8:104075188:104075189:+_ENSG00000155097_ENST00000518738|hu_hu|motif|central (ssRNA)
RNA: GGGAGUUCUACAGUCCGACGAUCCUUCCUAAACAAGGUGACAUUACACAGGUAACUGUCUUGGUCCUCUGAAAGAACAUUGCGGGACCUUGGAACUACCAUUUCGGCUAGUGUUUCAUACUGCUUAAUCCAGUCGUUGUGGUUCAACAGAGGAUUGAGCAUCA
B8: chr8:122087627:122087628:-_ENSMUSG00000034189_ENSMUST00000036049|mus_hu|FALSE|FALSE (ssRNA)
RNA: GGGAGUUCUACAGUCCGACGAUCUAGUUACAAAAUAAUACUUUUCAGUAGUCUUUCUUGAUGCACAUUUAAAAACCAGCACAACUCCUCUAGUGAAAUGGUCAAUUUCCCUUAAAAAACAACAUCUGAAAUUAUAAGACCUGACAACAGAGGAUUGAGCAUCA
B9: chr3:132387698:132387699:+_ENSG00000081307_ENST00000264991|hu_hu|FALSE|FALSE (ssRNA)
RNA: GGGAGUUCUACAGUCCGACGAUCUUGAACUUUACUUAAUCCUGCUUGAUGAGGUUGGAAGAAAAGUCUAUUCAUAUUGGCUAGUUCCACCUUGUCAUAAUCAAAGAGUAGCAACUUACCAAUGCCACAUCUUGUCAGCAUUUCCAACAGAGGAUUGAGCAUCA
B10: chr6:40197388:40197389:+_ENSMUSG00000057716_ENSMUST00000061740|mus_mus|mus_mus_mus_hu_False|18_58 (ssRNA)
RNA: GGGAGUUCUACAGUCCGACGAUCGAGACACUGGGGUGGAUUUAUUCCACCUCUGUUUGGGUGCUAGCCACUAAGACAGCUAUUUUGGGAUUCAUGGCCUUGAAUAUCAAGAGGGAAGGGACGAGAAUGGAAAGAGUCAAGAGUCAACAGAGGAUUGAGCAUCA
B11: chr11:98549071:98549072:+_ENSMUSG00000017221_ENSMUST00000017365|mus_hu|FALSE|FALSE (ssRNA)
RNA: GGGAGUUCUACAGUCCGACGAUCAUCCAGCUUGUCCAGGAACUCAUAGACCCGGGCGUGAUAAUAGUAACACUUUGCGGCUACAAGGUCUAGGGCCCGGCGGUUCUGAGUACUGAUCUUCUGCAUCAGAUCAUCAGAGAUCUUCAACAGAGGAUUGAGCAUCA
B12: chr15:103023242:103023243:-_ENSMUSG00000009575_ENSMUST00000118152|mus_mus|motif|central (ssRNA)
RNA: GGGAGUUCUACAGUCCGACGAUCAACUAGCAGCAUUGAUGAGGGGUUAAGGGAUUGGGGACAGAAACUCACCAAGGUCACGGAGUACUUCCAAACUUGGAAGUAGCUCAGUGAGGGCUAAAAAAACUUCGACUGAAGGUAUCCCAACAGAGGAUUGAGCAUCA
B13: chr7:99968543:99968544:+_ENSMUSG00000030643_ENSMUST00000032879|mus_mus|FALSE|FALSE (ssRNA)
RNA: GGGAGUUCUACAGUCCGACGAUCAAAGACCCUGAGUGAAUCUUCGGACUAGGCACGUCUUUCCCACUCCAGCGUUGCCAAUUAAAACAAUUUUGAACAGGAAAUCAUAAUCUUCCAUACUCAUUUACACAGCUGGUUUGGGAUCAACAGAGGAUUGAGCAUCA
B14: chr4:56883625:56883626:-_ENSMUSG00000055296_ENSMUST00000068792|mus_mus|FALSE|FALSE (ssRNA)
RNA: GGGAGUUCUACAGUCCGACGAUCUAUAGGCGUGCGCCACCACGCCCGGGUUUAAAAUGUGUAGACCAGGCUGGCCUCGAACUCGCGAUCCUCCUGCUUCUGCCUCCUUCAGCAAAUCCUACUGGCGUGCGCCACCACAACCAGCAACAGAGGAUUGAGCAUCA

This assay concerns the target T1, UNK ZnF1-3 (human, UniProt Q9C0B0 31-174).
T1 sequence: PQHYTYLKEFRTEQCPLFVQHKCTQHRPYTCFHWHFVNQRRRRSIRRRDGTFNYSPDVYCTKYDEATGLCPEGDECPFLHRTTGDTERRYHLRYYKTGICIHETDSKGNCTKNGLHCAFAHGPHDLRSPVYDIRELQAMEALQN
Briefly: nsRBNS (natural sequence RNA bind-n-seq); RBNS binding buffer (assumed for nsRBNS): 25 mM Tris pH 7.5, 150 mM KCl, 3 mM MgCl2, 0.01% Triton X-100, 500 ug/ml BSA, 20 U/ml SUPERase-In, 4 C; UNK is unkempt and MSI1 is Musashi-1; names of the RNAs are library labels; protein concentration not given here; high values mean tight binding.
On to B1, for which the binding signal came out at 1.12 enrichment R.

On to B2, for which the binding signal was 0.878 enrichment R.

The molecule B3 registered a binding signal of 2.21 enrichment R.

As to B4, the binding signal was determined as 1.76 enrichment R. For B5 the value was 0.642 enrichment R.

Turning to B6, the binding signal is 0.573 enrichment R. In turn, B7 gave a binding signal of 0.508 enrichment R. Consider B8, for which the binding signal worked out at 1.2 enrichment R. As for B9, the figure is 0.799 enrichment R; as for B10, 1.36 enrichment R; as for B11, 0.693 enrichment R. As for B12, the figure is 1.29 enrichment R; as for B13, 1.1 enrichment R.

The molecule B14 had a binding signal of 0.972 enrichment R.
